Reference: PubChem BioAssay (NCI)
The panel holds about 83,000 compounds, 20% with a hit somewhere; the sample as a whole holds those more often.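 Cell lines were cultured in 96-well plates, exposed to a single compound concentration, and assessed for percent growth 48 hours later.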 The source made the active and inactive calls. Rule for the calls: active = growth percent below 10; inactive = the rest.

Key:
Experiment in all cases: NCI-60 one-dose screen, 48 h (100 = growth as untreated, 0 = no growth, -100 = all killed)
Conditions in all cases: 10 µM unless noted
SK-MEL-2 melanoma = test system: SK-MEL-2 melanoma
EKVX NSCLC = test system: EKVX NSCLC
SN12C renal = test system: SN12C renal
UO-31 renal = test system: UO-31 renal
TK-10 renal = test system: TK-10 renal
ACHN renal = test system: ACHN renal
A498 renal = test system: A498 renal
CCRF-CEM leukemia = test system: CCRF-CEM leukemia
MOLT-4 leukemia = test system: MOLT-4 leukemia
SR leukemia = test system: SR leukemia

Measured: growth

C=C1C(=O)O[C@H]2[C@H]1CC/C(COC(=O)c1cn(C)c3ccccc13)=C\CC[C@@]1(C)O[C@@H]21
inactive: A498 renal 65.4%
active: SK-MEL-2 melanoma -60% | EKVX NSCLC -29.1% | SN12C renal -40.3% | UO-31 renal -93.5% | TK-10 renal -75.2% | ACHN renal -82.7% | CCRF-CEM leukemia 1.59% | MOLT-4 leukemia -0.986% | SR leukemia -9.81%

O=C1Nc2ccc(Br)cc2/C1=N\N=C/c1cn(Cc2ccccc2)c2ccccc12
inactive: SK-MEL-2 melanoma 91.3% | EKVX NSCLC 56.2% | SN12C renal 84.5% | UO-31 renal 75.7% | TK-10 renal 82.4% | ACHN renal 98.9% | A498 renal 15.3% | CCRF-CEM leukemia 81.1% | MOLT-4 leukemia 67% | SR leukemia 80.1%

COc1ccc(C(=O)c2cc(F)c(F)c(OC)c2F)cc1OC(=O)CCl
inactive: SK-MEL-2 melanoma 25.9% | EKVX NSCLC 73.9% | SN12C renal 39.4% | UO-31 renal 71.8% | TK-10 renal 88.2% | ACHN renal 59.8% | A498 renal 94.5% | CCRF-CEM leukemia 32.8% | MOLT-4 leukemia 29.6% | SR leukemia 20.8%

COc1ccc2nc(-c3ccc(Cl)cc3)cc(C(=O)N3N=C(c4ccc(N)cc4)CC3c3ccccc3)c2c1 (stereo not given)
inactive: SK-MEL-2 melanoma 43.2% | EKVX NSCLC 35.6% | SN12C renal 57.8% | UO-31 renal 45.5% | TK-10 renal 68.1% | ACHN renal 52.8% | A498 renal 56.9% | CCRF-CEM leukemia 31.2% | MOLT-4 leukemia 43.2% | SR leukemia 25.1%

O=C(Nc1cc(=O)[nH]c(=O)[nH]1)C(Cl)Cl
inactive: SK-MEL-2 melanoma 105% | EKVX NSCLC 114% | SN12C renal 98% | UO-31 renal 88.8% | TK-10 renal 101% | ACHN renal 111% | A498 renal 100% | CCRF-CEM leukemia 96% | MOLT-4 leukemia 98.4% | SR leukemia 98.6%

COc1ccc(C(C)c2cc(OC)c(OC)c(OC)c2)cc1 (stereo not given)
active: MOLT-4 leukemia 9.71%
inactive: SK-MEL-2 melanoma 33.6% | EKVX NSCLC 35.8% | SN12C renal 39.1% | UO-31 renal 47.3% | TK-10 renal 67.5% | ACHN renal 37% | A498 renal 15.7% | CCRF-CEM leukemia 18.5% | SR leukemia 13.3%

COC(=O)c1nc(-c2ccccc2)oc1S(=O)(=O)n1nc(-c2ccccc2)cc1N
active: SR leukemia 1.74%
inactive: SK-MEL-2 melanoma 85.9% | EKVX NSCLC 95.9% | SN12C renal 73.3% | UO-31 renal 65.6% | TK-10 renal 114% | ACHN renal 19.2% | A498 renal 108% | CCRF-CEM leukemia 27.2% | MOLT-4 leukemia 17.6%

CCOC(=O)c1c(C)nc2c(c1N)/C(=C/c1cccs1)C(=O)N2c1ccc(OC)cc1
inactive: SK-MEL-2 melanoma 33% | EKVX NSCLC 49.8% | SN12C renal 39.4% | UO-31 renal 16.5% | TK-10 renal 35.7% | ACHN renal 31.5% | A498 renal 35.1% | CCRF-CEM leukemia 92.2% | MOLT-4 leukemia 80.5% | SR leukemia 55.8%

CCN1CCN(Cc2ccc(NC(=O)c3cccc(C#Cc4cccc5[nH]nc(N)c45)c3)cc2C(F)(F)F)CC1
active: SK-MEL-2 melanoma -70.1% | EKVX NSCLC -46.4% | SN12C renal -35.4% | UO-31 renal -92.3% | TK-10 renal -94.4% | ACHN renal -81.1% | A498 renal -63.5% | CCRF-CEM leukemia -16.2% | MOLT-4 leukemia -31.2% | SR leukemia -49.2%

CCCn1c2cc(OCc3cn(-c4ccc(Br)cc4)nn3)ccc2c2ccnc(C)c21
active: SR leukemia -15.2%
inactive: SK-MEL-2 melanoma 70.6% | EKVX NSCLC 82.7% | SN12C renal 17.5% | UO-31 renal 23.4% | TK-10 renal 85.9% | ACHN renal 17.4% | A498 renal 77.8% | CCRF-CEM leukemia 13.1% | MOLT-4 leukemia 45.6%

COc1cc(C(C)c2ccc3c(ccn3C)c2)cc(OC)c1OC (stereo not given)
active: A498 renal 8.95%
inactive: SK-MEL-2 melanoma 30.5% | EKVX NSCLC 34.9% | SN12C renal 32.6% | UO-31 renal 35.2% | TK-10 renal 71.3% | ACHN renal 28.5% | CCRF-CEM leukemia 16.3% | MOLT-4 leukemia 12.6% | SR leukemia 13.8%

CCc1n(Cc2ccc3ccccc3c2)c2ccccc2[n+]1Cc1ccc2ccccc2c1
inactive: SK-MEL-2 melanoma 71.6% | EKVX NSCLC 76.7% | SN12C renal 65.2% | UO-31 renal 87.2% | TK-10 renal 75.5% | ACHN renal 96.5% | A498 renal 87.6% | CCRF-CEM leukemia 63.5% | MOLT-4 leukemia 73.4% | SR leukemia 28.4%

COc1ccc(C2C(c3ccccc3)C(=O)N2c2cc(OC)c(OC)c(OC)c2)cc1I (stereo not given)
active: A498 renal -2.63% | CCRF-CEM leukemia 7.6% | MOLT-4 leukemia 7.85% | SR leukemia 8.89%
inactive: SK-MEL-2 melanoma 56.3% | EKVX NSCLC 61.9% | SN12C renal 33% | UO-31 renal 18.7% | TK-10 renal 75.1% | ACHN renal 26.5%

COc1cc(/C=C/C(=O)/C=C/c2cc3ccc(Cl)cc3n(Cc3ccccc3)c2=O)ccc1O
inactive: TK-10 renal 13.8% | A498 renal 69.2%
active: SK-MEL-2 melanoma -13.2% | EKVX NSCLC 8.91% | SN12C renal -18.4% | UO-31 renal -88.9% | ACHN renal -15.4% | CCRF-CEM leukemia 3.16% | MOLT-4 leukemia 5.11% | SR leukemia 1.8%

N#Cc1nc(-c2ccccc2)oc1S(=O)(=O)NCC(c1ccc(Cl)cc1)N1CCCCC1 (stereo not given)
inactive: SK-MEL-2 melanoma 72.2% | EKVX NSCLC 106% | SN12C renal 65.6% | UO-31 renal 65.5% | TK-10 renal 112% | ACHN renal 82.7% | A498 renal 102% | SR leukemia 12.2%
active: CCRF-CEM leukemia 1.94% | MOLT-4 leukemia 1.32%

C=CCn1c(SCC(=O)Nc2ccc(C(=O)/C=C/c3cc(OC)c(OC)c(OC)c3)cc2)nnc1-c1ccccc1
inactive: SK-MEL-2 melanoma 101% | EKVX NSCLC 95.8% | SN12C renal 93.1% | UO-31 renal 78.3% | TK-10 renal 108% | ACHN renal 103% | A498 renal 87.5% | CCRF-CEM leukemia 57.1% | MOLT-4 leukemia 76.9% | SR leukemia 32.5%

COCCOCCOCc1n(Cc2ccc3ccccc3c2)c2ccccc2[n+]1Cc1ccc2ccccc2c1
inactive: EKVX NSCLC 47.4% | SN12C renal 11.7% | UO-31 renal 81.9% | ACHN renal 93.9% | A498 renal 12% | CCRF-CEM leukemia 12%
active: SK-MEL-2 melanoma -18.8% | TK-10 renal 3.33% | MOLT-4 leukemia 4% | SR leukemia -39.5%

COc1ccc(/C=C/C(=O)c2ccc(NC(=O)CSc3nnc(-c4ccc(OC)c(OC)c4)n3-c3ccccc3)cc2)cc1
active: UO-31 renal -81.3% | CCRF-CEM leukemia -20.9% | SR leukemia -38.2%
inactive: SK-MEL-2 melanoma 74.7% | EKVX NSCLC 66% | SN12C renal 40.5% | TK-10 renal 101% | ACHN renal 59.9% | A498 renal 93.5% | MOLT-4 leukemia 10.8%

COCCc1n(Cc2ccc3ccccc3c2)c2ccccc2[n+]1Cc1ccc2ccccc2c1
inactive: ACHN renal 20.3%
active: SK-MEL-2 melanoma -61.6% | EKVX NSCLC 4.7% | SN12C renal -68% | UO-31 renal -18.7% | TK-10 renal -80.9% | A498 renal -19.1% | CCRF-CEM leukemia -9.95% | MOLT-4 leukemia -43.4% | SR leukemia -57%

c1ccc2c3c([nH]c2c1)C(c1ccc(C2NCCc4c2[nH]c2ccccc42)cc1)NCC3 (stereo not given)
active: SK-MEL-2 melanoma -13% | UO-31 renal -0.102% | ACHN renal -73.1% | CCRF-CEM leukemia -16.7% | MOLT-4 leukemia -62% | SR leukemia -51.5%
inactive: EKVX NSCLC 20.6% | SN12C renal 41.6% | TK-10 renal 63.4% | A498 renal 116%

C=C1C(=O)O[C@H]2[C@H]1CCC(/C=N/c1ncc(Br)cc1N)=C\CC[C@@]1(C)O[C@@H]21
active: SN12C renal -24.8% | UO-31 renal -72.3% | TK-10 renal -4.72% | ACHN renal 2.47% | CCRF-CEM leukemia 0.102% | MOLT-4 leukemia -3.09% | SR leukemia -3.64%
inactive: SK-MEL-2 melanoma 46.6% | EKVX NSCLC 29% | A498 renal 78%

CC[C@]12C=CCN3CC[C@@]4(c5ccc(OC)cc5N(C)[C@H]4[C@@](O)(C(=O)OC)[C@@H]1OC(=O)CCC(=O)O[C@H]1CC[C@H]4[C@@H]5CC[C@H]6CC(=O)CC[C@]6(C)[C@H]5CC[C@]14C)[C@@H]32
inactive: EKVX NSCLC 21.2% | SN12C renal 24.8% | UO-31 renal 13.3% | TK-10 renal 21.2% | ACHN renal 19.1% | A498 renal 12.3%
active: SK-MEL-2 melanoma 8.52% | CCRF-CEM leukemia 7.55% | MOLT-4 leukemia 1.58% | SR leukemia -10.4%

CCN(CC)CC#CCOC(=O)[C@]1(C)CCC[C@]2(C)[C@H]3C[C@H]4C(C(C)C)=C[C@]3(CC[C@H]21)[C@@H]1C(=O)CCC(=O)[C@@H]14
inactive: SK-MEL-2 melanoma 72.3% | EKVX NSCLC 55.9% | SN12C renal 57.1% | UO-31 renal 50.9% | TK-10 renal 95.4% | ACHN renal 72.5% | A498 renal 102% | CCRF-CEM leukemia 20.5% | MOLT-4 leukemia 10.7% | SR leukemia 10.2%

CC[C@H](Nc1ncnc2nc[nH]c12)c1nc2cccc(CC(=O)c3ccc(C(=O)NO)cc3)c2c(=O)n1-c1ccccc1
inactive: SK-MEL-2 melanoma 77.5% | EKVX NSCLC 90.6% | SN12C renal 84% | UO-31 renal 87.4% | TK-10 renal 88.1% | ACHN renal 102% | A498 renal 74% | CCRF-CEM leukemia 90.1% | MOLT-4 leukemia 66.8% | SR leukemia 67.6%

CCOC(=O)C1=C(C)n2nc(CC#N)c(C#N)c2NC1c1ccc(Cl)cc1 (stereo not given)
inactive: SK-MEL-2 melanoma 105% | EKVX NSCLC 89% | SN12C renal 96.6% | UO-31 renal 73.3% | TK-10 renal 123% | ACHN renal 90.8% | A498 renal 98.6% | CCRF-CEM leukemia 96.4% | MOLT-4 leukemia 104% | SR leukemia 101%
